An excerpt weighted towards active compounds, which were near 9.2% of everything screened.
FLuc counter: firefly luciferase modulation, counter-screen for miR-21 project. 6.9% of 360,000 active. P08659. Potency, µM (highest dose often 57.5 µM), usual class: inhibitors. purified FLuc, Km substrates, luminescence inhibition; also: nearly all actives have a fitted effect of over 55% in size
Target sequence (P08659 whole entry, looked up): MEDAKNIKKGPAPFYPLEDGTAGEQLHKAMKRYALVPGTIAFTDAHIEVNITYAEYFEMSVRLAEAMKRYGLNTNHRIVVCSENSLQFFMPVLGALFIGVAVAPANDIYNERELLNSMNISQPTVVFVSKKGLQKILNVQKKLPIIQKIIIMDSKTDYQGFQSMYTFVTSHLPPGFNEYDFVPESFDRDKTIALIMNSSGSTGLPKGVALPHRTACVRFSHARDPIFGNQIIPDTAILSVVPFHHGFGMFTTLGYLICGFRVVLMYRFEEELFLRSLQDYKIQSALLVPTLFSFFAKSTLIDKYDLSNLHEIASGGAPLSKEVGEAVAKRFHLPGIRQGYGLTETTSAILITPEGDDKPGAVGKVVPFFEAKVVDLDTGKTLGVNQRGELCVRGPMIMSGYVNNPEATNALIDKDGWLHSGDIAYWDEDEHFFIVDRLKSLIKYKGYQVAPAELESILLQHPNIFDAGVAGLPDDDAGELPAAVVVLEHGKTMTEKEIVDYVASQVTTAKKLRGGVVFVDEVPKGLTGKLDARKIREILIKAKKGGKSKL
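Purified P. pyralis luciferase, 10 nM final, with Km-level 10 uM D-luciferin and 10 uM ATP in 50 mM Tris acetate pH 7.5, 10 mM Mg acetate, 0.01% Tween-20, 0.05% BSA; 6-point qHTS titration about 60 µM downward; luminescence read.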
ELG1 DNA repair: ELG1-dependent DNA repair inhibition; HEK293T ELG1-luciferase reporter, luminescence, 16 h; DNA damage induced by 5-fluorouridine; Potency, µM (titrated, usually from 46.1 µM), most hits filed as inhibitors; 2.3% of 330,000 active; also: nearly all actives have a fitted effect of over 55% in size
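HEK293T cells expressing luciferase-tagged ELG1 (2,000/well) received 5-Fluorouridine plus compound or DMSO for 16 hr at 37 °C. Luciferase was read by ONE-Glo luminescence after 30 min at room temperature.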
SMN2 splice enh: increases expression of the SMN2 splice variant | HEK293 SMN2-luciferase splicing reporter, luminescence, 30-36 h | Potency, µM (titrated, usually from 46.1 µM), actives largely listed as activators | 2.8% of 210,000 active; also: nearly all actives have a fitted effect of over 55% in size
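HEK293 cells carry an SMN2 […]–luciferase reporter in which exon 7 inclusion puts luciferase in frame. Cells were plated 10-12 h before compound addition, then incubated 30-36 h at 37C. ONE-Glo luminescence was read; sodium butyrate at 4.5 mM final served as control.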
ELG1 genotox: genotoxicity induction in ELG1-luciferase HEK293T cells; AID 504466; HEK293T ELG1-luciferase reporter, luminescence, 16 h; 1.3% of 330,000 active; Potency, µM (top dose mostly 46 µM), most hits filed as activators; also: nearly all actives have a fitted effect of over 60% in size
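Cells (2,000/well) expressing the ELG1-luciferase fusion are dosed by pin tool and kept 16 hr at 37 °C, 5% CO2. Signal comes from ONE-Glo luciferase reagent after 30 min at room temperature.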
Rab9 promoter act: activators of Rab9 promoter. Huh7 Rab9 promoter-luciferase reporter, luminescence, 24 h. Potency, µM (titrated, usually from 9.22 µM), most hits filed as activators. 2.8% of 320,000 active. AID 485297; also: nearly all actives have a fitted effect of over 60% in size
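Luciferase signal after 10 min detection reagent at ambient indicates Rab9 promoter upregulation; stably transfected Huh7 cells were treated 24 h with compound in DMSO at 37 °C, 5% CO2.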
NPC1 promoter act: activators of NPC1 promoter; Huh7 NPC1 promoter luciferase reporter, 24 h; 2.4% of 320,000 active; Potency, µM (top dose mostly 9.22 µM), actives largely listed as activators; also: nearly all actives have a fitted effect of over 60% in size
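Stable NPC1-promoter luciferase Huh7 line; cpd (DMSO) 24 h, 37 °C, 5% CO2; Amplite luciferase reagent 10 min RT; luminescence readout. qHTS format.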
A number is an active result; i = inactive; ? = inconclusive; nt = no result given; [ ] = another dose, or the depositor's remark. Calls follow the shape of the dose curve; as a rule, active = well fitted curve in the direction sought with a large enough effect; inconclusive = small, poorly fitted or top-dose-only effect, or another doubt; inactive = no such curve, though single readings can be large; an effect the other way counts as inactive or inconclusive.

SMILES	FLuc counter	ELG1 DNA repair	SMN2 splice enh	ELG1 genotox	Rab9 promoter act	NPC1 promoter act
CC(C)(C)N=C1NN=C(c2ccc(Cl)cc2)CS1	2.7µM	?	nt	?	0.63µM	0.79µM
O=C(c1ccccc1Sc1cccc2ccccc12)N1CCOCC1	i	i	i	i	i	i
COC(=O)c1c(N2C(=O)[C@H]3[C@@H](C2=O)[C@]2(C(=O)Nc4c(C)cccc42)N2CCC[C@@H]32)sc(C)c1C	i	16µM	i	i	i	i
Cc1ccccc1Nc1c(-c2ccc(N3CCOCC3)cc2)nc2cnccn12	1.51µM	?	nt	?	?	?
Cc1cc(C(=O)Cn2nnc3ccccc3c2=O)c(C)n1Cc1cccs1	0.601µM	?	i	2.59µM	0.447µM	0.355µM
COc1ccc(N2CCN(C(=O)C3CCCN(S(=O)(=O)c4c(C)noc4C)C3)CC2)cc1 (centres undefined)	i	i	nt	i	i	i
CCOC(=O)c1c(S(=O)(=O)NCC(=O)Nc2ccc(C(C)=O)cc2)c(C)n(C)c1C	i	nt	nt	nt	nt	nt
Cc1nc(N/N=C/c2ccc(Br)cc2)cc(N2CCOCC2)n1	i	15µM	nt	i	i	i
COc1ccccc1OCCn1cc(/C=N/NC(N)=S)c2ccccc21	i	18.3µM	i	i	i	i
C=CCOc1ccc(/C=C2\C(=N)N3N=C(S(=O)(=O)CC)SC3=NC2=O)cc1OC	9.5µM	i	i	i	i	i
Cc1ccccc1N=Nc1c(C)[nH]n(-c2ccccc2)c1=O	?	i	nt	i	i	i
CC(=O)c1cc2c(=O)c3cc(C)ccc3oc2nc1C	8.49µM	?	12.6µM	10.3µM	3.55µM	?
COc1ccc(C(=O)Nc2cccnc2Sc2ccc(Cl)cc2)cc1	?	?	nt	i	i	i
COc1ccc2c(c1)/C(=N/OC(=O)c1cccs1)CCC2	27µM	?	i	i	i	i
Cc1ccc(Nc2c(-c3ccc(N4CCOCC4)cc3)nc3ccc(C)cn23)cc1	i	nt	i	nt	nt	nt
CC(=O)Oc1ccc2c(c1)C(=O)c1ccccc1CO2	4.8µM	?	i	?	i	i
C=C(NC(=O)C(=C)NC(=O)c1csc(C2=NC3c4csc(n4)C4NC(=O)c5csc(n5)C(C(C)(O)C(C)O)NC(=O)C5CSC(=N5)C(=CC)NC(=O)C(C(C)O)NC(=O)c5csc(n5)C3(CC2)NC(=O)C(C)NC(=O)C(=C)NC(=O)C(C)NC(=O)C(C(C)CC)NC2C=Cc3c(C(C)O)cc(nc3C2O)C(=O)OC4C)n1)C(N)=O (centres undefined)	nt	nt	i	nt	nt	nt
Cn1c(-c2ccccn2)[n+](C)c2ccccc21	i	i	nt	i	i	i
CC(C)/C=C1\CC/C(=C\c2ccc(N(C)C)cc2)C1=O	0.95µM	?	?	9.2µM	?	3.5µM
C/C=C(\C)CN1CCC(n2nccc2NC(=O)CCOc2ccccc2)CC1	i	i	nt	i	i	i
CCc1cc(=O)oc2cc(C)cc(OCC(=O)NCCc3c[nH]c4ccccc34)c12	i	5.8µM	nt	i	i	i
O=C(Nc1ccccc1)c1ccc(S(=O)(=O)N2CCOCC2)cc1	i	i	i	i	i	i
O=C(O)CCSc1ccc2ccccc2n1	24µM	?	i	i	i	i
Cc1cccc(C(=O)O/N=C/c2ccc(Br)cc2)c1	3.4µM	?	i	?	i	i
O=C(NNc1ccccc1F)C1CCC1	i	16.4µM	nt	i	i	i
SMILES	FLuc counter	ELG1 DNA repair	SMN2 splice enh	ELG1 genotox	Rab9 promoter act	NPC1 promoter act
COc1cc(/C=C/C2=NC(=O)C(C)(C)O2)ccc1O	i	26µM	i	i	i	i
CC1CCc2sc(C(=O)NCC3CCCO3)cc2C1 (centres undefined)	11µM	?	nt	?	4µM	2.8µM
COC(=O)c1cc(C(=O)c2ccc(C(C)(C)C)cc2)c[nH]1	19µM	i	i	?	i	i
COc1ccc(S(=O)(=O)N(CC(=O)NCCC(C)C)c2ccccc2)cc1OC	i	i	nt	i	i	i
CCOC(=O)C1C(c2cccc(F)c2)NC(=S)NC1(O)C(F)(F)F (centres undefined)	i	i	i	i	i	i
Cc1ccc(C)c(OCC(=O)O/N=C(\N)c2ccccn2)c1	17µM	?	?	?	?	3.2µM
O=c1cc(-c2ccccc2Cl)oc2c([N+](=O)[O-])c(O)cc(O)c12	i	3.7µM	i	i	i	i
COc1ccc(N/N=C(/C(N)=O)C2=NC(C)(C)Cc3ccccc32)cc1	i	23.1µM	i	i	i	i
C=CCN1CC(=O)N2C(C)c3[nH]c4ccccc4c3C[C@H]2C1=O (some centres undefined)	i	i	nt	i	i[1.84 µM]	i
CCOc1ccc(S(=O)(=O)N2CCN(C(=O)c3oc4ccc(OC)cc4c3C)CC2)cc1	i	20.6µM	nt	i	i	i
Cc1nc2cc(C(=O)O)ccc2s1	17µM	?	11µM	?	2.8µM	1.4µM
CC1CCCC(C)N1C(=O)c1cc(-c2ccco2)on1 (centres undefined)	i	?	nt	i	i	i
COc1cccc(OCCCCn2c(-c3ccc(Cl)cc3)nc3ccccc3c2=O)c1	i	nt	i	nt	nt	nt
O=C(Nc1ccc(Cl)cc1)c1ccco1	16.9µM	?	nt	?	?	2.82µM
CCN(CC)C(=O)C1CCN(C(=O)c2cnn(-c3ccccc3)c2-n2cccc2)CC1	i	nt	i	nt	nt	nt
Cc1cc(Cl)cc2c(N=Nc3ccccc3C(=O)O)c(O)[nH]c12	12µM	?	nt	i	?	?
CC(C)c1ccc(NC(=O)c2cc3c(=O)oc4ccccc4c3s2)cc1	i	nt	i	nt	nt	nt
CC1CCc2nc(NC(=O)C3CC3)sc2C1 (centres undefined)	23.9µM	?	?	i	?	?
CCCCCC(=O)N/N=C(\C)c1ccc(N2CCCCC2)cc1	?	?	i	i	i	i
CCCN1CCC(NC(=O)Cc2cccc(C)c2)CC1	i	i	nt	i	i	i
Cc1nn(CC(=O)NCc2ccccc2Cl)c(=O)c2cccn12	i	nt	nt	nt	nt	nt
COc1ccc(C(=O)NCC(c2ccc3c(c2)OCO3)N2CCN(c3ccc(F)cc3)CC2)cc1 (centres undefined)	i	nt	nt	nt	nt	nt
COc1cccc(-c2nc3ccccc3c(=O)o2)c1	4.8µM	?	i	?	i	i
CC(Cc1ccc(O)c(O)c1)(NN)C(=O)O (centres undefined)	nt	nt	i	nt	nt	nt
Cc1cccc(N(CC(=O)NC2CCCC2)C(=O)c2cc3cc4cccc(C)c4nc3s2)c1C	i	18µM	i	i	i	i
SMILES	FLuc counter	ELG1 DNA repair	SMN2 splice enh	ELG1 genotox	Rab9 promoter act	NPC1 promoter act
COc1ccc2oc(C(=O)Nc3ccccc3N3CCOCC3)c(C)c2c1	?	i	nt	i	i	?
COc1cccc(-c2nnc3sc(-c4ccco4)nn23)c1	?	?	i	?	2.8µM	4.5µM
Cc1ccc2c(C)c(C(=O)N(Cc3ccc(N(C)C)cc3)C3CCS(=O)(=O)C3)oc2c1 (centres undefined)	i	16µM	nt	i	i	i
Cc1ccc(-c2c[nH]c(=S)n2-c2ccccc2F)cc1	i	i	i	i	i	i
Cc1ccc(SC[C@H](c2ccccc2)N2CCN(C)CCC2=O)cc1	15.1µM	?	nt	?	2.82µM	?
Nc1ncnc(N)c1N=Nc1ccccc1	i	i	nt	i	i	i
Cc1ccc(N=Cc2ccc(N(C)C)cc2)cc1	?	i	i	i	i	i
COc1ccc(C2CC(=O)c3ccccc3O2)cc1 (centres undefined)	15.1µM	?	i	?	?	?

Screens (PubChem)
